Assay outcomes as filed in PubChem BioAssay.
SW480 rereplic: inducers of DNA re-replication in SW480 colon cancer cells; AID 624297; Potency, µM (top dose mostly 46.1 µM), usual class: activators; SW480 DNA re-replication, Hoechst DNA content imaging, 48 h; actives 1.8% (n = 340,000); note: nearly all actives have a fitted effect of over 55% in size
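Readout is total intensity of Hoechst-stained nuclei, excited at 405 nm and collected at 500-530 nm. Compound treatment lasted 48 hr at 37 C in 5% CO2 before staining.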
MCF10A rereplic: inducers of DNA re-replication in MCF 10A breast cells; MCF 10A DNA re-replication, Hoechst nuclear intensity, 48 h; Potency, µM (top dose mostly 46.1 µM), usual class: activators; actives 2.9% (n = 350,000); note: nearly all actives have a fitted effect of over 50% in size
KB-3-1 tox: kills parental KB-3-1 adenocarcinoma cells. KB-3-1 viability, CellTiter-Glo ATP luminescence, 72 h. Potency, µM (highest dose often 46.1 µM), usual class: cytotoxic. actives 1.4% (n = 400,000). AID 1347075; note: nearly all actives have a fitted effect of over 60% in size
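KB-3-1 parental drug-naive adenocarcinoma cells in DMEM/10% FBS, incubated 72 h at 37 C with pin-transferred compounds across a concentration series. Viability by CellTiter-Glo luminescence; concentration-response curves fitted after normalization.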
KCNH2 3.1 block: blocks the human KCNH2 3.1 channel isoform | U2OS KCNH2 3.1, thallium flux FluxOr; active compounds read low | activity change, % (tested at about 1.8 µM) | actives 0.95% (n = 340,000) | AID 720553;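 active = maximum activity change below -70%; inconclusive = maximum activity change from -70% to -50%; inactive = maximum activity change above -50%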;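 note: thallium influx rate constant from kinetic fluorescence after stimulation buffer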
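Channel expression came from 3.1 mutant virus (1.77 x 10^8 /mL) applied to suspended U2OS cells for 4 h. Flux was tracked with FluxOr dye plus Red40 quencher, and kinetic rate constants normalized to controls.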
KCNH2 WT inh: KCNH2 (human, wildtype) channel inhibition; U2OS, BacMam KCNH2, thallium flux FluxOr; active compounds read low; actives 0.37% (n = 340,000); AID 720551; activity change, % at 1.84 µM;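 active = maximum activity change below -70%; inconclusive = maximum activity change between -70% and -50%; inactive = maximum activity change above -50%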
Target sequence (Q12809 whole entry, looked up): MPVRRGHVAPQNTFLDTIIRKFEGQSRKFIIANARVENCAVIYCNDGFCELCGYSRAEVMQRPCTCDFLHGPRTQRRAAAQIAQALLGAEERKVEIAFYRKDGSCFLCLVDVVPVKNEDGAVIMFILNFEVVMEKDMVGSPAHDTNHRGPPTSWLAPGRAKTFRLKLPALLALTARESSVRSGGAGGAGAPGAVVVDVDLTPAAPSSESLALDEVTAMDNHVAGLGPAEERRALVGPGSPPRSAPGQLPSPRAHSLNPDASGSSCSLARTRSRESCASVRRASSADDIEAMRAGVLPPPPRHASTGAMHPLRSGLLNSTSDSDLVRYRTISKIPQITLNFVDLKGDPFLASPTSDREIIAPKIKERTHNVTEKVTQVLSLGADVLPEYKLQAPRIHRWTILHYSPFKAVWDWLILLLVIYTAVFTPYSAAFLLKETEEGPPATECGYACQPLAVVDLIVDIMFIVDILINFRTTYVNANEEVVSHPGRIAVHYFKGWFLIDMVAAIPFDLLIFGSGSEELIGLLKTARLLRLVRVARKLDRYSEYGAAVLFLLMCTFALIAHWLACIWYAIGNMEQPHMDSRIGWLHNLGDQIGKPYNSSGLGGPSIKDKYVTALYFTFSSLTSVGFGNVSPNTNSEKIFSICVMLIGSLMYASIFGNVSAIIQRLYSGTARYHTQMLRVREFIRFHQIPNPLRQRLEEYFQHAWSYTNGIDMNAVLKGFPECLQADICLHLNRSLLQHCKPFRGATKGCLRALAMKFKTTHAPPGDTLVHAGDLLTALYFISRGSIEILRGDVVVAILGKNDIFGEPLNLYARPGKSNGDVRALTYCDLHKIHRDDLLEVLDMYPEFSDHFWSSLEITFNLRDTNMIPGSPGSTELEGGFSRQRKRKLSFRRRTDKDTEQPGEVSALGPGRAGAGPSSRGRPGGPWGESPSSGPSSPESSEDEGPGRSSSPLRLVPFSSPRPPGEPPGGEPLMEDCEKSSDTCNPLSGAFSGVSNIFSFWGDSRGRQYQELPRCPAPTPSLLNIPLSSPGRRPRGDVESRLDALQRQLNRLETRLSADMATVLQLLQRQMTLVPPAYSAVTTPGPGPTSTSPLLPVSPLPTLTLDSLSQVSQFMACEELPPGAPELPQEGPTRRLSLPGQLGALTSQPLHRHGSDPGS
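U2OS cells transduced with wild-type KCNH2 virus are loaded with FluxOr dye for 45 min, and thallium flux is measured in kinetic reads before and after stimulation buffer. Rate constants are normalized to DMSO controls.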
KB-V1 MDR tox: kills drug-selected multidrug resistant KB-V1 cells; KB-V1 MDR cells viability, CellTiter-Glo, 72 h; Potency, µM (titrated, usually from 46.1 µM), most hits filed as cytotoxic; actives 3.4% (n = 400,000); AID 1347076; note: nearly all actives have a fitted effect of over 60% in size
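Following 72 h at 37 degrees C with compound, KB-V1 cell viability was read by CellTiter-Glo luminescence, medium being phenol-red-free DMEM plus 10% FBS; concentration-response parameters came from normalized, curve-fitted qHTS data.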
Large screens that a line does not name were inactive. A selection: hits, their analogues and other compounds. The true share with any hit is near 7.6%. Unless noted, calls come from the whole dose curve; as a rule, active = well fitted curve in the direction sought with a large enough effect; inconclusive = small, poorly fitted or top-dose-only effect, or another doubt; inactive = no such curve, though single readings can be large; an effect the other way counts as inactive or inconclusive.

CCN(CC)S(=O)(=O)c1cc(-c2nnc(Nc3ccc(OC)c(C(N)=O)c3)c3ccccc23)ccc1C	none (no result: SW480 rereplic, MCF10A rereplic, KCNH2 3.1 block, KCNH2 WT inh)
CCOCCCn1c(=N)c(C(=O)NCCN2CCOCC2)cc2c(=O)n3cccc(C)c3nc21	MCF10A rereplic 2.91µM
CC(=O)c1cccc(NC(=O)c2cc(=O)[nH]c3ccccc23)c1	none
CC1C/C(=C/c2ccccn2)C(=O)/C(=C/c2ccccn2)C1 (stereo unspecified)	SW480 rereplic 0.29µM, MCF10A rereplic 2.3µM, KB-3-1 tox inconclusive
C=CCSc1nc2c(c(=O)[nH]c(=O)n2C)n1C/C=C(/C)Cl	KB-V1 MDR tox 13µM
Cc1ccc(-c2cc(C(=O)N/N=C/C(Br)=C/c3ccccc3)n[nH]2)o1	SW480 rereplic 15µM, MCF10A rereplic 13µM, KB-V1 MDR tox inconclusive
CCOC(=O)c1sc(Nc2nc3ccc(OC)cc3s2)cc1C	SW480 rereplic inconclusive, MCF10A rereplic 18µM
COc1cccc(C(=O)/C=C2\Sc3ccccc3N2C)c1	SW480 rereplic inconclusive, MCF10A rereplic 18.4µM, KB-3-1 tox inconclusive
CSCCC(NS(=O)(=O)c1ccc(Cl)cc1)C(=O)OCC(=O)c1c(C)[nH]c2ccccc12 (stereo unspecified)	MCF10A rereplic 12µM, KB-3-1 tox inconclusive, KB-V1 MDR tox 15µM
CCOc1ccc(OCC(=O)Nc2ccc(S(=O)(=O)Nc3cc(C)on3)cc2)cc1	none (no result: SW480 rereplic, MCF10A rereplic, KCNH2 3.1 block, KCNH2 WT inh)
COc1cc(N/N=C(\C)c2ccc(O)c(C)c2)nc(-c2ccccc2)n1	SW480 rereplic inconclusive, MCF10A rereplic inconclusive
Cc1ccc(NC(=O)c2cccs2)cc1[N+](=O)[O-]	KB-V1 MDR tox inconclusive
COc1cccc(/C=N/NC(=O)c2c(C)nc3ccc(Br)cn23)c1O	SW480 rereplic 0.65µM, KB-3-1 tox inconclusive
O=C(CNC(=O)c1cccc(Br)c1)N/N=C/c1ccc[nH]1	none
CC1(C)Cc2c(sc3nnn(Cc4ccccc4)c(=O)c23)CO1	MCF10A rereplic inconclusive
COc1cccc(C2c3c(-c4ccccc4O)n[nH]c3C(=O)N2CCc2ccc(OC)c(OC)c2)c1 (stereo unspecified)	none (no result: SW480 rereplic, MCF10A rereplic, KCNH2 3.1 block, KCNH2 WT inh)
COC(=O)[C@@]12C[C@@H](CC(=O)NCc3cccc4ccccc34)C(=O)N(Cc3ccco3)C1=CCC(C)(C)C2	KB-V1 MDR tox 21µM (no result: SW480 rereplic, MCF10A rereplic, KCNH2 3.1 block, KCNH2 WT inh)
O=C(Nc1cccc(S(=O)(=O)Nc2ccccc2F)c1)c1ccc2ccccc2n1	none
COc1ccccc1C(=O)NNS(=O)(=O)c1ccc(F)cc1	none
Cc1c(C(=O)OCC(C)C)[nH]c2c1C(=O)CC(c1cccs1)C2 (stereo unspecified)	SW480 rereplic 3.7µM, MCF10A rereplic inconclusive, KB-3-1 tox inconclusive, KB-V1 MDR tox inconclusive
COc1ccc(/C=C/C(=O)N2CCN(C)CC2)cc1OC	none
COc1cc2c(cc1NC(=O)CCCCCN1C(=O)CCC1=O)oc1ccccc12	KB-V1 MDR tox 7.31µM
N#Cc1c(NC(=O)/C=C/c2ccco2)sc2c1CCCC2	SW480 rereplic inconclusive, MCF10A rereplic inconclusive, KB-3-1 tox 0.41µM, KB-V1 MDR tox 1µM
COC(=O)c1c(NC(=O)Cc2cccs2)sc(C(=O)NC2CCCCC2)c1C	SW480 rereplic inconclusive
Cc1ccc(C(=O)C2CCN(CC(=O)Nc3nc(C)cs3)CC2)cc1	KB-V1 MDR tox 20.6µM
COC(=O)c1ccc(COC(=O)c2cccn2C)o1	none
C/C(=N/NC(=O)c1cccs1)c1ccc(N2CCOCC2)cc1	SW480 rereplic 0.52µM
CC1(C)CCCN(Cc2c(O)ccc3c(=O)c(-c4nc5ccccc5s4)c(N)oc23)C1	MCF10A rereplic 23µM, KB-3-1 tox inconclusive, KB-V1 MDR tox inconclusive
CC1CCN(c2ccc(NC(=S)NC(=O)c3ccco3)cc2)CC1	SW480 rereplic inconclusive
COc1ccc(-c2csc(NC(C)=O)n2)cc1OC	none
CCCNC(=O)c1c(N)n(-c2ccc3c(c2)OCO3)c2nc3ccccc3nc12	SW480 rereplic inconclusive, KB-3-1 tox inconclusive
COc1cc2c(cc1NC(=O)COC(=O)C(CCSC)NC(=O)c1ccccc1Cl)oc1ccccc12 (stereo unspecified)	none
C=CCOc1ccc(C2/C(=C(/O)c3ccc4c(c3)CC(C)O4)C(=O)C(=O)N2CCCN2CCOCC2)cc1 (stereo unspecified)	none
O=C(Nc1cccc(Cl)c1)c1ccc(NCC2CCCO2)c([N+](=O)[O-])c1 (stereo unspecified)	none (no result: KCNH2 WT inh)
CSc1nc(NCc2ccccc2)c2c3c(sc2n1)CN(C)CC3	MCF10A rereplic 23.1µM, KB-V1 MDR tox inconclusive
O=C1/C(=C/c2cccs2)NC(=S)N1C1CC1	SW480 rereplic 18µM
COc1cc2c(cc1NC(=O)CSc1nc3ccc(C)cc3[nH]1)oc1ccccc12	MCF10A rereplic 5.17µM (no result: KB-3-1 tox, KCNH2 3.1 block, KCNH2 WT inh, KB-V1 MDR tox)
CC(C)c1c(C(=O)N/N=C/c2ccc3c(c2)OCO3)nnn1-c1nonc1N	none
CC(C)CC(NC(=O)OCc1ccccc1)C(=O)NC(Cc1ccccc1)C(=O)CCl (stereo unspecified)	SW480 rereplic 6.51µM, MCF10A rereplic 7.31µM, KB-3-1 tox inconclusive, KB-V1 MDR tox inconclusive (no result: KCNH2 3.1 block)
CC(C)NC(=S)NNc1nc2ccccc2s1	none
Brc1ccc(-c2csc(N3CCCCCC3)n2)cc1	none
CCC(NC(=O)Nc1nnc(C(F)(F)F)s1)(C(F)(F)F)C(F)(F)F	SW480 rereplic inconclusive, MCF10A rereplic inconclusive, KB-3-1 tox 10µM, KB-V1 MDR tox 4.1µM
O=[N+]([O-])c1ccc2c(c1)/C(=C/c1ccc(C=S)cc1)C=C2	none (no result: SW480 rereplic, MCF10A rereplic, KCNH2 3.1 block, KCNH2 WT inh)
COc1ccc2c(c1)C(=O)N1[C@H]3c4cc(OC)ccc4OC[C@@H]3[C@H](c3ccccc3)[C@]1(C)C(=O)N2	SW480 rereplic inconclusive, MCF10A rereplic inconclusive
COCCn1c(SCc2ccc(F)cc2)nc2c1c(=O)[nH]c(=O)n2C	MCF10A rereplic 0.46µM
COc1ccc2c(c1)OC[C@H]1[C@H]2N2C(=O)c3cc(OC)c(OC)cc3NC(=O)[C@@]2(C)[C@H]1c1ccccc1	SW480 rereplic 21µM, MCF10A rereplic 18µM, KB-V1 MDR tox inconclusive
N#CC1=C(N)Oc2c(ccc3cccnc23)C1c1cccnc1 (stereo unspecified)	SW480 rereplic 2.6µM, MCF10A rereplic 8.2µM, KB-3-1 tox inconclusive, KB-V1 MDR tox inconclusive
Cc1cccc(NS(=O)(=O)c2ccc(C(=O)NCC3(N4CCCCC4)CCCCC3)cc2)c1C	SW480 rereplic inconclusive, KCNH2 3.1 block -78
O=C(Nc1ccc(Cc2ccncc2)cc1)c1cccc([N+](=O)[O-])c1	KB-V1 MDR tox inconclusive
